# Hits are enriched below; roughly 3.2% of the tested compounds scored in any of these assays.
# Coupling enz: qHTS Assay for Inhibitors of Fructose-1,6-bisphosphate Aldolase from Giardia Lamblia: Coupling assay counterscreen | coupling enzyme system counterscreen, AmpLite Red fluorescence | activity change, negative = inhibition, % at 58.2 µM, hits read low | 290,000 tested, 0.67% active; in the data active = activity change below about -30%
#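 First, compound is pin-transferred into glyceraldehyde-3-phosphate coupling-enzyme reagent at 57.5 uM final and held 10 min at RT. Next, substrate, coupling system and AmpLite Red are added. After 20 min RT, fluorescence (525/598 nm) is read.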
# GALK inhibitor: qHTS Assay for Inhibitors of Human Galactokinase (GALK) | P51570 | Purified GALK, Kinase-Glo residual ATP luminescence | Potency, µM (doses to about 57.5 µM), hits mostly inhibitors | 270,000 tested, 0.007% active | AID 1868, 2009
#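 Compounds were pin-transferred into ATP buffer (35 uM final), then GALK plus galactose (5 nM, 100 uM final) was added. After 1 h at room temperature, Kinase-Glo Plus was added and luminescence read after 10 min.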
# PLK1 PBD inh: qHTS for Inhibitors of PLK1-PDB (polo-like kinase 1 - polo-box domain): Primary Screen. Potency, µM, hits mostly inhibitors. Plk1 PBD binding of FITC phosphopeptide, fluorescence polarization. Serine/threonine-protein kinase PLK1 (Homo sapiens), P53350. 360,000 tested, 2.8% active; also: series mostly up to about 57 µM; nearly all actives have a fitted effect of over 65% in size
# USP1-UAF1 inh: Inhibitors of USP1/UAF1: Primary Screen; Ubiquitin carboxyl-terminal hydrolase 1 (Homo sapiens), O94782; recombinant USP1/UAF1, Ub-Rhodamine cleavage fluorescence; Potency, µM (titrated, usually from 57.1 µM), actives largely listed as inhibitors; 390,000 tested, 0.23% active; AID 743255, 2014; also: nearly all actives have a fitted effect of over 60% in size
# Target sequence (O94782 whole entry, looked up): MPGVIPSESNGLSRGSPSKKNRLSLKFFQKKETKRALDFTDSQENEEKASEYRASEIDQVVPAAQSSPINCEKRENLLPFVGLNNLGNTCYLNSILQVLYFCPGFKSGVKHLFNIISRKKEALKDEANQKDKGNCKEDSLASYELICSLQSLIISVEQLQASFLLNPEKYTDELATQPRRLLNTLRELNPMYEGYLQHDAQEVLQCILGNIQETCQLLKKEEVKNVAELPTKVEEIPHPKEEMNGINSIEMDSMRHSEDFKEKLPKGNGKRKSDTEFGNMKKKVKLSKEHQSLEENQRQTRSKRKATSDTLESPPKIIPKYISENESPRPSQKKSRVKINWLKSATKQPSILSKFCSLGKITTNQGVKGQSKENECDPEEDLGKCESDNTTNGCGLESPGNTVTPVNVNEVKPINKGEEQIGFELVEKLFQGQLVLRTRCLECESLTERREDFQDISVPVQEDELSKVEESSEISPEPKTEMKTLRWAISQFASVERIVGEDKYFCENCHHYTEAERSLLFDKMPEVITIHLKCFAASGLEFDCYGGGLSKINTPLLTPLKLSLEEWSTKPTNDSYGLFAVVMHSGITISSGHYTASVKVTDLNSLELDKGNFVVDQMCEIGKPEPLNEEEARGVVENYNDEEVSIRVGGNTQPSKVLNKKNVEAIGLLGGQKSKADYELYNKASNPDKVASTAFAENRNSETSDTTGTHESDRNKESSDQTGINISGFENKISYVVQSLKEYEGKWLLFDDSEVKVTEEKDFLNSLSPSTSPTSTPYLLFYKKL
#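 USP1/UAF1 complex at 1 nM was preincubated with compound for 15 min at room temperature, then Ub-Rho substrate (150nM final) was added. Fluorescence (480/540 nm) was read kinetically, 6 reads every 60 seconds.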
# USP2a block: qHTS Assay for Inhibitors of Ubiquitin-specific Protease USP2a Using CHOP2 as the Reporter; Ubiquitin carboxyl-terminal hydrolase 2 (Homo sapiens), O75604; Potency, µM (highest dose often 38.3 µM), hits mostly inhibitors; 330,000 tested, 0.01% active; USP2 core, Ub-CHOP2 coupled fluorogenic reporter, 485/531; AID 463254, 2010
#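 Cell-free coupled assay: 10nM USP2 core preincubated 30min RT with compound in Tris-HCl pH 8.0/CaCl2/CHAPS buffer, then 25nM Ub-CHOP2 and 25nM reporter substrate; fluorescence (Ex 485/Em 531) read after 60min RT, normalized to NEM inhibition, concentration-response curves fitted.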
# VDR inhibitor: Inhibitors of the vitamin D receptor (VDR): qHTS | Vitamin D3 receptor (Homo sapiens), P11473 | VDR-SRC2-3 peptide fluorescence polarization, 2 h | Potency, µM, actives largely listed as inhibitors | 400,000 tested, 0.93% active
#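 Inhibition of the VDR/SRC2-3 peptide interaction is quantified by fluorescence polarization. Compounds (23 nl, pintool) incubate with the reagents for 2 hours at ambient room temperature.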
# A number is an active result; 0 = inactive; ? = inconclusive; - = no result given; ! = not active in a repeat. Unless noted, calls follow the shape of the dose curve; as a rule, active = well fitted curve in the direction sought with a large enough effect; inconclusive = small, poorly fitted or top-dose-only effect, or another doubt; inactive = no such curve, though single readings can be large; an effect the other way counts as inactive or inconclusive.
SMILES,Coupling enz,GALK inhibitor,PLK1 PBD inh,USP1-UAF1 inh,USP2a block,VDR inhibitor
N#Cc1c(-n2ncnc2-c2cccc(Br)c2)sc2c1CCCCC2,-,-,-,?,-,0
CC(C)CC(=O)NC(=S)Nc1ccc(S(=O)(=O)NC(C)(C)C)cc1,0,0,0,0,0,0
CN1CCN(CC(O)COCCOc2ccc(Br)cc2)CC1 (centres undefined),0,0,27µM,0,0,25µM
O=C(C[C@H]1C/C=C\CC[C@H](Cc2ccc(F)cc2)C(=O)OC[C@H]2CCCN2C1=O)N[C@@H](CO)Cc1ccccc1,-,-,0,0,0,0
Cc1c(Cc2ccccc2)sc(NC(=O)C(C)(C)C)c1C(N)=O,0,0,19µM,0,0,0
NC(=O)C1(N2CCCCC2)CCN(C(=O)Nc2ccc(C(F)(F)F)cc2)CC1,-,-,-,?,-,0
Cn1c(C(=O)N2CCCC2)cc2c(=O)n(C)c3ccccc3c21,0,0,0,0,0,0
Cc1ccc(NC(=O)C(=O)NCC2CCCN2S(=O)(=O)c2cccs2)c(C)c1 (centres undefined),-,-,0,0,0,0
COCCN(Cc1ccccc1)C(=O)c1cccc(S(=O)(=O)N2CCN(c3ccccc3)CC2)c1,-,-,0,0,0,0
Cc1ccc(-c2ccnc3nc(-n4cccc4)nn23)o1,0,0,4.7µM,0,0,?
CC(=O)/C(=C/c1ccccc1)C(=O)Nc1ccccc1C,0,0,0,0,0,22µM
Cc1cc(C)n(-c2ccc(NC(=O)C3CCCCN3C(=O)c3occc3C)cc2)n1 (centres undefined),-,0,0,0,0,0
CC(OC(=O)c1cc(Br)ccc1O)C(=O)NC1(C#N)CCCCC1 (centres undefined),-,-,0,0,0,0
CN(C)CCCN(C(=O)/C=C/c1cccs1)c1nc2c(F)cccc2s1,0,0,0,0,0,0
Cc1ccc(CN2C(=O)N(c3ccccc3)C(=O)C2CC(=O)Nc2ccccc2)cc1 (centres undefined),-,-,-,?,-,0
O=C1ON=C(c2cccc([N+](=O)[O-])c2)/C1=C/c1ccc(O)cc1,0,0,1.5µM,0,0,?
O=C(/C=C/c1ccccc1)c1cccs1,0,-,-,-,-,11µM
Cn1ccnc1C(=O)c1ccccc1Cl,0,0,0,0,0,0
CC(=O)c1cc(CC=C(C)C)c(O)c(CC=C(C)C)c1O,0,0,0,0,0,0
Oc1ccc(NCc2cccc(OCc3ccccc3)c2)cc1,-30,0,0,?,0,?
Cc1ccccc1-c1cc(N2CCN(C)CC2)ncn1,0,-,-,-,-,0
CN(C)C(=O)c1ccc(NC(=O)CN2CCc3cc4c(cc3C2)OCCCO4)cc1,-,0,0,0,0,0
CC(C)C(OC(=O)C1=Cc2ccccc2OC1)C(=O)NCC1CCCO1 (centres undefined),-,-,21µM,0,-,0
CC(=O)Nc1ccc(NC(=S)Nc2ccccc2)cc1,0,0,0,0,0,0
Cc1noc(C)c1-c1nc(NCc2cccs2)c2ccccc2n1,0,-,-,-,-,45µM
SMILES,Coupling enz,GALK inhibitor,PLK1 PBD inh,USP1-UAF1 inh,USP2a block,VDR inhibitor
Cc1cc(C)n2c(SC/C(O)=C(\C#N)c3nc4ccccc4[nH]3)nnc2n1,0,0,?,0,0,0
CCCCCCc1cc2cc(-c3nnc(-c4ccccc4O)o3)c(=O)oc2cc1O,0,0,0,8.9µM,0,0
CC(=O)Nc1ccc(OC(=O)c2ccc(Cl)cc2)cc1,0,0,0,0,0,0
Cc1ccc(CCNC(=O)C2CCN(S(=O)(=O)N3CCCCC3)CC2)cc1,-,0,0,0,0,0
Cc1nn(-c2ccccn2)c2c1C(=O)C(Br)CC2 (centres undefined),-64,0,3µM,0,0,18µM
COc1ccc(N2CCN(C(=O)c3cc4c(=O)n(Cc5ccco5)ccc4nc3C)CC2)cc1,-,-,-,0,-,0
O=C(NC(=S)NCCc1ccc(Cl)cc1)c1ccco1,0,0,29.9µM,0,0,?
COc1ccc(CCNC(=O)COC(=O)Cn2cnc3ccccc32)cc1OC,0,0,0,0,0,0
NC(=O)C1(N2CCCCC2)CCN(C(=O)Nc2ccccc2C(F)(F)F)CC1,-35,0,0,0,0,0
CC(C)CC1=NN(C(=O)c2ccncc2)C(O)(C(F)(F)F)C1 (centres undefined),0,-,23.8µM,0,0,?
CC1CCCC(NC(=O)COC(=O)c2ccc3c(c2)OCCO3)C1C (centres undefined),-,-,0,0,0,0
O=C(O)c1cccc(N/N=C/c2cc(Br)cc(Br)c2O)c1,0,0,23.8µM,0,0,0
C=CCOn1c(=O)c(-c2cc3ccccc3o2)[n+]([O-])c2ccccc21,0,0,30µM,?,0,0
Cc1ccc(-c2cc(-c3ccc(C)o3)nc(N)c2C#N)cc1,0,0,13.4µM,0,0,?
Cc1sc(N)c(C(=O)c2ccccc2)c1C,0,0,3.8µM,0,0,?
COc1ccc(-c2csc(-c3ccc(O)cc3)n2)cc1,0,0,21µM,?,0,?
CN1/C(=N\O)c2cccc3cccc1c23,-47.1,0,26.7µM,0,0,?
O=C(C=Cc1cccc(O)c1)c1ccccc1O,-,-,1.7µM,0,-,40µM
COc1ccc2c(c1)Cc1c-2cc(Br)c(N)c1Br,-,-,0,?,-,-
COC(=O)c1ccccc1NC(=S)NC(NC(=O)c1ccco1)C(Cl)(Cl)Cl (centres undefined),0,0,0,0,0,0
COc1ccc(/C=C/C(=O)O)cc1,0,-,0,0,0,0
Cc1nn(C)cc1C(=O)Nc1cc(Oc2ccc(Cl)cc2)cc([N+](=O)[O-])c1,0,0,27µM,0,0,0
N#Cc1ccc2c(=O)n(-c3ccccc3)sc2c1,-,-,3µM,0,-,-
O=C(CCc1ccccc1)Nc1ccc(Cl)cn1,0,0,0,0,0,0
COc1cccc(C2N(c3ccc(Cl)cc3)C(=O)C3CCCN32)c1 (centres undefined),0,0,0,0,0,0
CN(C)/C=N/NC(=O)c1ccccc1,0,0,0,0,0,0
CCCNC(=O)c1cn(CC)c2cc(N3CCN(C)CC3)c(F)cc2c1=O,0,0,0,0,0,0
